We go through 37 molecules from PubChem BioAssay (NCATS).

Where “and” joins values, the source holds several entries; their conditions need not be identical. Equal entries are not always repeated. Results filed as inconclusive are left out. Entries that show only a call come without a potency. Calls of active or inactive are those of the source. The call rests on the fitted dose curve; in most records, active means well fitted inhibition curve with a large enough effect; inconclusive means small, poorly fitted or top-dose-only effect; inactive means no such curve, though single readings can be large or run the other way.
Further: nearly all actives have a fitted effect of over 35% in size.
Potency means the concentration at half of the fitted maximal effect.

One assay is described as follows: BET inhibitor-based combinations targeting novel dependencies in MECOM-rearranged (r) AML: SET-2 cell line (AID 2202231). Conditions: SET-2 AML cells viability, CellTiter-Glo luminescence, 48 h; viability: active compounds read low, concentration not given here. In outline: (§1)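 AML cell lines seeded at 500 cells/well, treated with 11-point dose curves for 48 h. Viability by CellTiter-Glo luminescence, normalised to DMSO and empty wells; activity expressed as AUC and per-cell-line Z-transformed AUC.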
Background: Cellular ATP, detected with luciferase, serves as a proxy for viable cell number.
What is called viability is a read-out of living cells in per cent, often relative to untreated cells. For the molecule `CCCCS(=N)(=O)CCC(N)C(=O)O` (centres undefined), the viability is 120% (inactive).
Still for that read-out and setting: the value for `NC(=O)c1ncn([C@@H]2O[C@H](CO)[C@@H](O)[C@H]2O)c1O` was 109% (inactive) and 121% (inactive); that for `NCCS(=O)(=O)O` was 125% (inactive).
Same read-out and setting: for `Cc1cnc(NC(=O)C2=C(O)c3ccccc3S(=O)(=O)N2C)s1` the value was 110% (inactive) and 107% (inactive) and 111% (inactive).
Consider `Nc1ncn([C@@H]2O[C@H](CO)[C@@H](O)[C@H]2O)c(=O)n1`, for which the Potency is 1.05 µM (active).
On to `CN(CCOc1ccc(NS(C)(=O)=O)cc1)CCc1ccc(NS(C)(=O)=O)cc1`, for which the viability is 110% (inactive).
With `Cc1cc(Cl)ccc1OCCCC(=O)NO`, the Potency is 1.32 µM (active).

A further assay is described as follows: BET inhibitor-based combinations targeting novel dependencies in MECOM-rearranged (r) AML: OCI-AML3 cell line (AID 2202232). The conditions noted are these: CellTiter-Glo luminescence, 48 h; Potency: OCI-AML3 viability; series mostly up to 46 µM. In outline:
as §1
Regarding `CCCc1c(OCCCOc2ccc(OCC(=O)O)cc2)ccc(C(C)=O)c1O`, the Potency result is “inactive”.
The same measure, in the same setting: the value for `COc1ccc2[nH]cc(CCNC(C)=O)c2c1` was “inactive”.
The same measure, in the same setting: for `CCC(C)N(C)C(=O)c1cc2ccccc2c(-c2ccccc2Cl)n1` (centres undefined) the value was “inactive”; for `O=c1c(O)c(-c2ccc(O)cc2O)oc2cc(O)cc(O)c12`, “inactive”.
Regarding `CC(C)NCC(O)c1ccc(NS(C)(=O)=O)cc1` (centres undefined), the Potency result is “inactive”.
Still for that read-out and setting: for `COc1ccc(C2CNC(=O)C2)cc1OC1CCCC1` (centres undefined) the value was “inactive”.
The same measure, in the same setting: for `O=C1CCC(N2C(=O)c3ccccc3C2=O)C(=O)N1` (centres undefined) the value was “inactive”.
In the case of `Nc1ncnc2c1ncn2[C@@H]1O[C@H](CO)[C@@H](O)[C@H]1O`, the Potency result was “inactive”.
Still for that read-out and setting: for `Cc1cccc(-c2[nH]ncc2-c2ccc3ncccc3n2)n1` the value was “inactive”.
Same read-out and setting: the value for `CCn1cc(C(=O)O)c(=O)c2cc(F)c(N3CCNC(C)C3)c(F)c21` (centres undefined) was “inactive”.
Regarding `CNC[C@H](O)c1ccc(O)c(O)c1`, the Potency entry is “inactive”.
As for `Nc1nc2c(ncn2COC(CO)CO)c(=O)[nH]1`, the Potency entry was “inactive”.
On the same count and under the same terms, the value for `NCCCCCC(=O)O` was 0.0037 µM (active); that for `CC(C)NCC(O)COc1ccc(CCOCC2CC2)cc1` (centres undefined) was “inactive”.
Still for that read-out and setting: for `O=C(O)C1CCCN(CCC=C(c2ccccc2)c2ccccc2)C1` (centres undefined) the value was “inactive”; for `NS(=O)(=O)c1cc2c(cc1Cl)NC=NS2(=O)=O`, “inactive”.
Still for that read-out and setting: the value for `CCN(CC)CCNC(=O)c1c(C)[nH]c(/C=C2\C(=O)Nc3ccc(F)cc32)c1C` was 5.9 µM (active).
For the molecule `CCOC(=O)C(C)(C)Oc1ccc(Cl)cc1`, the Potency entry is “inactive”.
On to `COc1cccc(-c2cc(=O)c3ccccc3o2)c1N`, for which the Potency is 5.25 µM (active).
Consider `C[C@@H](c1ncncc1F)[C@](O)(Cn1cncn1)c1ccc(F)cc1F`, for which the Potency entry was “inactive”.
Regarding `CN1CCC(=C2c3ccccc3CC(=O)c3sccc32)CC1`, the Potency is 18.6 µM (active).
On the same count and under the same terms, the value for `CC12CC3CC(C)(C1)CC(N)(C3)C2` was “inactive”.
On the same count and under the same terms, for `CC(C(=O)O)c1cccc(C(=O)c2ccccc2)c1` (centres undefined) the value was “inactive”.
On the same count and under the same terms, for `Nc1nnc(-c2cccc(Cl)c2Cl)c(N)n1` the value was “inactive”.
In the case of `CNC[C@H](O)c1cccc(O)c1`, the Potency result was “inactive”.
For `CC(C)(C)NCC(O)c1ccc(O)c(CO)c1` (centres undefined), the Potency entry was “inactive”.
For the molecule `COC(=O)Nc1nc2ccc(C(=O)c3cccs3)cc2[nH]1`, the Potency is 0.0934 µM (active).
On the same count and under the same terms, for `O=C1N(c2ccccc2)c2ccccc2C1(Cc1ccncc1)Cc1ccncc1` the value was “inactive”; for `Nc1nc2c(ncn2COCCO)c(=O)[nH]1`, “inactive”; for `CCCCNc1cc(C(=O)O)cc(S(N)(=O)=O)c1Oc1ccccc1`, “inactive”.
As for `CCCCS(=N)(=O)CCC(N)C(=O)O` (centres undefined), the Potency was 9.59 µM (active).
For `NC(=O)c1ncn([C@@H]2O[C@H](CO)[C@@H](O)[C@H]2O)c1O`, the Potency result is “inactive”.
Same read-out and setting: for `NCCS(=O)(=O)O` the value was “inactive”; for `Cc1cnc(NC(=O)C2=C(O)c3ccccc3S(=O)(=O)N2C)s1`, “inactive”.
Take `Nc1ncn([C@@H]2O[C@H](CO)[C@@H](O)[C@H]2O)c(=O)n1`: the Potency was 5.9 µM (active).
In the case of `CN(CCOc1ccc(NS(C)(=O)=O)cc1)CCc1ccc(NS(C)(=O)=O)cc1`, the Potency result was “inactive”.
The same measure, in the same setting: for `Cc1cc(Cl)ccc1OCCCC(=O)NO` the value was 20.9 µM (active).
